Reference: PubChem BioAssay

What follows are compounds tested against Torsin-1A (Homo sapiens) (UniProt O14656) (assay: torsin A mutant lysate binding on microarrays – cell lysate, small-molecule microarray, COS7 lysate, 635/667 nm fluorescence, primary screen (AID 1150;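 further: score pools 667 nm emission and signal to noise measuring lysate protein binding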)). Settings: COS7 hTOR1A mutant lysate, 635 nm fluorescence, higher = more signal.
Chain of Torsin-1A (Homo sapiens) (O14656 whole entry, looked up): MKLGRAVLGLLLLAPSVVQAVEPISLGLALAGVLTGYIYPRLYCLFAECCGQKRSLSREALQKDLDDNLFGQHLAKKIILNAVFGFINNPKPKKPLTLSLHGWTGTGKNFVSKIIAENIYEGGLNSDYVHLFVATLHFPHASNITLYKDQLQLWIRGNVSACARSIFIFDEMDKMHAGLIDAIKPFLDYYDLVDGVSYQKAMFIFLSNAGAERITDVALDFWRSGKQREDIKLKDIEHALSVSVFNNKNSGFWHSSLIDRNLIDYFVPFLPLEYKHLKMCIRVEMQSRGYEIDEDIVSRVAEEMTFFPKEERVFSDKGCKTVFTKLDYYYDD

Compared with `COc1cc(NN2C(C(O)c3ccco3)C=CC3C(=O)N(c4ccccc4)C(=O)C32)cc(OC)c1OC` (configuration not stated), `O=C1C2C=CC(C(O)CCc3ccccc3)N(Nc3ccccc3F)C2C(=O)N1c1ccccc1` (configuration not stated) is lower in composite z-score: 0.594 for the first, 0.538 for the second.

First: COC(=O)[C@@]1(Cc2ccc(OC)cc2)[C@H]2c3cc(C(=O)N(C)C)n(CCc4ccccn4)c3C[C@H]2CN1C(=O)c1ccccc1
Second: COC(=O)[C@@]1(Cc2ccc(OC)cc2)[C@H]2c3cc(C(=O)N(C)C)n(Cc4ccccn4)c3C[C@H]2CN1C(=O)c1ccccc1
The composite z-score of the first is lower: 1.04 for the first, 1.59 for the second.

Going from `O=C(NC1CC1)[C@@H]1c2ccccc2C(=O)N(Cc2ccccc2Cl)[C@H]1c1ccc(CO)cc1` to `COC(=O)[C@@]1(Cc2ccc(F)cc2)[C@H]2c3cc(C(=O)N(C)C)n(Cc4ccccc4)c3C[C@H]2CN1C(=O)c1ccccc1`, the composite z-score falls from 0.941 to 0.099.

Going from `C=C[C@H](CO[Si](CC)(CC)CC)N(Cc1ccc(OC(C)=O)c(OC)c1)S(=O)(=O)c1ccc(Br)cc1` to `CCCCCCc1nc(-c2ccc(OC)nc2)cc2c1[Si](C(C)C)(C(C)C)O[C@H]2c1ccccc1`, the composite z-score falls from 0.671 to -0.234.

Going from `O=C1O[C@@H](c2ccccc2)[C@@H](c2ccccc2)N2[C@@H](c3ccccc3OCCO)[C@]3(C(=O)Nc4ccc(C#CC5=CCCCC5)cc43)[C@@H](C(=O)N3CCCCCCC3)[C@H]12` to `COC(=O)C(CC#Cc1ccc2c(c1)[C@]1(C(=O)N2)[C@H](C(=O)Nc2nc3ccccc3s2)[C@H]2C(=O)O[C@H](c3ccccc3)[C@H](c3ccccc3)N2[C@@H]1c1ccccc1OCCO)C(=O)OC`, the composite z-score falls from 2.9 to 0.733.

First: CCOC(=O)[C@H]1C/C=C/C[C@H](C(=O)OCC)C(=O)O[C@H]2[C@@H](OC)O[C@H](CO)[C@@H](OC(=O)c3c(OC)cccc3OC)[C@@H]2OC1=O
Second: CCOC(=O)C[C@H]1[C@H](OC(=O)c2ccc(C(=O)c3ccccc3)cc2)[C@@H](NC(=O)c2ccc3ccccc3c2)c2cc(OCCCO)ccc2N1C(=O)Cc1ccc(OC)cc1
The composite z-score of the first is higher: 0.209 for the first, 0.16 for the second.

Compared with `CCC(CC)C(O)C1C=CC2C(=O)NC(=O)C2N1Nc1ccc(Cl)cc1Cl` (configuration not stated), `C=C(C)[C@@H]1CC=C(C(O)C2C=CC3C(=O)N(C)C(=O)C3N2Nc2ccccc2)CC1` (some centres not stated) is lower in composite z-score: 0.418 for the first, 0.385 for the second.

Compared with `COC(=O)[C@@]1(CCC(=O)OC(C)(C)C)N=C(c2ccc(OCCCO)cc2)O[C@H]1c1ccccc1N=[N+]=[N-]`, `C=CCN1C(=O)[C@@]2(CC=C)N=C(c3ccc(OCCCO)cc3)O[C@H]2c2ccccc21` is higher in composite z-score: -0.143 for the first, 0.658 for the second.

First: CCCC[C@@H]1C[C@H]1[C@@H](NC(=O)c1ccccc1)c1ccc(C(=O)OC)cc1
Second: CCCC[C@@H]1C[C@H]1[C@@H](NC(=O)c1ccco1)c1ccc(-c2ccccc2)cc1
The composite z-score of the first is lower: -0.686 for the first, 0.952 for the second.

Going from `CN(C)C(=O)[C@@]1(CCS(=O)(=O)c2ccccc2)COC(c2ccc(OCCCO)cc2)=N1` to `C=C(COC)/C(=C/C[C@@H](OC(C)=O)c1ccc(OCCO)cc1)c1cnc2ccccc2c1`, the composite z-score falls from 2.51 to 0.647.

Compared with `COc1ccc(C#Cc2ccc3c(c2)[C@]2(C(=O)N3)[C@H](C(=O)Nc3nc4ccccc4s3)[C@H]3C(=O)O[C@H](c4ccccc4)[C@H](c4ccccc4)N3[C@@H]2c2ccc(O)cc2)cc1`, `C=CCOC(=O)[C@@H]1[C@H]2C(=O)O[C@H](c3ccccc3)[C@H](c3ccccc3)N2[C@H](c2ccc(OCCOC(=O)[C@@H]3C[C@@H]4C(=O)NCC(=O)N4[C@@H]3c3ccc(O)cc3)cc2)[C@@]12C(=O)Nc1ccc(I)cc12` is lower in composite z-score: 0.903 for the first, 0.706 for the second.

Compared with `C=C(CC1([C@@H](NP(=O)(c2ccccc2)c2ccccc2)[C@H]2C[C@@H]2CCCC)CC1)c1ccccc1`, `CCCC[C@@H]1C[C@H]1[C@@H](NC(=O)c1ccco1)c1ccccc1C(F)(F)F` is lower in composite z-score: 0.738 for the first, -0.0311 for the second.

Compared with `O=C1C2C=CC(C(O)Cc3ccccc3)N(n3cnnc3)C2C(=O)N1Cc1ccccc1` (configuration not stated), `COCCOC(=O)N1C(=O)[C@@]2(c3cc(C#CCNC(N)=O)ccc31)[C@H](C(=O)N1CCN(c3ncccn3)CC1)[C@H]1C(=O)O[C@H](c3ccccc3)[C@H](c3ccccc3)N1[C@@H]2c1ccc(OCCO)cc1` is lower in composite z-score: 1.05 for the first, 0.453 for the second.

In the case of `CC#CC(=O)Oc1ccccc1C=CC(=O)OCC`, the composite z-score is reported as 0.222.

What follows are compounds tested on Sonic hedgehog protein (Shh) (assay: Sonic hedgehog microarray binding compounds – biochemical, small-molecule microarray, 635/667 nm fluorescence, primary screen (AID 1151;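 further: Shh protein binding to compounds spotted on small-molecule microarray slides; score combines spot fluorescence intensity with signal-to-noise across triplicate slides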)). Settings: 635 nm fluorescence, higher = more signal.

First: COCCOC(=O)N1C(=O)[C@@]2(c3ccccc31)[C@H](c1ccc(O)cc1)N1[C@H](c3ccccc3)[C@H](c3ccccc3)OC(=O)[C@H]1[C@@H]2C(=O)Nc1nc2ccccc2s1
Second: COc1ccc(C#Cc2ccc3c(c2)[C@]2(C(=O)N3)[C@H](C(=O)Nc3nc4ccccc4s3)[C@H]3C(=O)O[C@H](c4ccccc4)[C@H](c4ccccc4)N3[C@@H]2c2ccc(O)cc2)cc1
The composite z-score of the first is lower: 1.13 for the first, 2.02 for the second.

Compared with `C=CCOC(=O)[C@H]1[C@@H]2C(=O)O[C@@H](c3ccccc3)[C@@H](c3ccccc3)N2[C@@H](c2ccc(OCCOC(=O)[C@H]3C[C@H]4C(=O)N[C@@H](CCCCN(C)C)C(=O)N4[C@H]3c3ccc(O)cc3)cc2)[C@]12C(=O)Nc1ccc(I)cc12`, `C=CCOC(=O)[C@@H]1[C@H]2C(=O)O[C@H](c3ccccc3)[C@H](c3ccccc3)N2[C@H](c2ccc(OCCOC(=O)[C@@H]3C[C@@H]4C(=O)NCC(=O)N4[C@@H]3c3ccc(O)cc3)cc2)[C@@]12C(=O)Nc1ccc(I)cc12` is lower in composite z-score: 1.96 for the first, 1.53 for the second.

Compared with `NC(=O)[C@@H]1[C@H]2C(=O)O[C@H](c3ccccc3)[C@H](c3ccccc3)N2[C@H](c2ccc(O)cc2)[C@@]12C(=O)Nc1ccccc12`, `COC(=O)C(CC#Cc1ccc2c(c1)[C@]1(C(=O)N2)[C@H](c2ccc(OCCO)cc2)N2[C@H](c3ccccc3)[C@H](c3ccccc3)OC(=O)[C@H]2[C@@H]1C(=O)Nc1nc2ccccc2s1)C(=O)OC` is higher in composite z-score: 0.154 for the first, 0.588 for the second.

Going from `CC(C)C[C@@H]1NC(=O)[C@H](C(C)C)NC(=O)[C@@]23C(=O)N[C@@H](Cc4ccccc4)C2[C@H](C)[C@@]2(C)O[C@H]2C3/C=C/CC/C=C/CNC1=O` (some centres not stated) to `CCCCCCc1nc(-c2ccc(OC)nc2)cc2c1[Si](C(C)C)(C(C)C)O[C@H]2c1ccccc1`, the composite z-score falls from 1.71 to 1.21.

Compared with `O=C1NC(=O)C2C1C=CC(C(O)c1cc(C(F)(F)F)cc(C(F)(F)F)c1)N2Nc1ccccn1` (configuration not stated), `CCC(CC)C(O)C1C=CC2C(=O)NC(=O)C2N1Nc1ccc(Cl)cc1Cl` (configuration not stated) is lower in composite z-score: 0.87 for the first, 0.463 for the second.

Compared with `Cc1ccc(S[C@]2(C(=O)NCCCN(C)C)CC(=O)N(Cc3cc(C(F)(F)F)cc(C(F)(F)F)c3)[C@@H]2c2ccc(CO)cc2I)cc1`, `COC(=O)[C@@]1(Cc2ccc(F)cc2)[C@H]2c3cc(C(=O)N(C)C)n(Cc4ccccc4)c3C[C@H]2CN1C(=O)c1ccccc1` is higher in composite z-score: -0.503 for the first, 0.0292 for the second.

Compared with `C=C(C(=O)CC[C@@H](OC(=O)c1cccnc1)c1ccccc1OCCO)C(C)C`, `C=C(COC)/C(=C/C[C@@H](OC(C)=O)c1ccc(OCCO)cc1)c1cnc2ccccc2c1` is higher in composite z-score: 1.37 for the first, 1.75 for the second.

Compared with `COc1cc(NN2C(C(O)c3ccco3)C=CC3C(=O)N(c4ccccc4)C(=O)C32)cc(OC)c1OC` (configuration not stated), `O=C1C2C=CC(C(O)CCc3ccccc3)N(Nc3ccccc3F)C2C(=O)N1c1ccccc1` (configuration not stated) is higher in composite z-score: 0.179 for the first, 0.366 for the second.

Going from `COC(=O)[C@@]1(Cc2ccc(OC)cc2)[C@H]2c3cc(C(=O)N(C)C)n(CCc4ccccn4)c3C[C@H]2CN1C(=O)c1ccccc1` to `COC(=O)[C@@]1(Cc2ccc(OC)cc2)[C@H]2c3cc(C(=O)N(C)C)n(Cc4ccccn4)c3C[C@H]2CN1C(=O)c1ccccc1`, the composite z-score falls from -0.127 to -0.403.

Going from `O=C(NC1CC1)[C@@H]1c2ccccc2C(=O)N(Cc2ccccc2Cl)[C@H]1c1ccc(CO)cc1` to `O=C1O[C@@H](c2ccccc2)[C@@H](c2ccccc2)N2[C@@H](c3ccccc3OCCO)[C@]3(C(=O)Nc4ccc(C#CC5=CCCCC5)cc43)[C@@H](C(=O)N3CCCCCCC3)[C@H]12`, the composite z-score rises from 0.957 to 1.22.

Compared with `C=C[C@H](CO[Si](CC)(CC)CC)N(Cc1ccc(OC(C)=O)c(OC)c1)S(=O)(=O)c1ccc(Br)cc1`, `CN(C)C(=O)[C@@]1(CCS(=O)(=O)c2ccccc2)COC(c2ccc(OCCCO)cc2)=N1` is lower in composite z-score: 1.15 for the first, -0.977 for the second.

Compared with `CCOC(=O)[C@H]1C/C=C/C[C@H](C(=O)OCC)C(=O)O[C@H]2[C@@H](OC)O[C@H](CO)[C@@H](OC(=O)c3c(OC)cccc3OC)[C@@H]2OC1=O`, `COC(=O)C(CC#Cc1ccc2c(c1)[C@]1(C(=O)N2)[C@H](C(=O)Nc2nc3ccccc3s2)[C@H]2C(=O)O[C@H](c3ccccc3)[C@H](c3ccccc3)N2[C@@H]1c1ccccc1OCCO)C(=O)OC` is lower in composite z-score: 1.44 for the first, 1.03 for the second.

First: CCOC(=O)C[C@H]1[C@H](OC(=O)c2ccc(C(=O)c3ccccc3)cc2)[C@@H](NC(=O)c2ccc3ccccc3c2)c2cc(OCCCO)ccc2N1C(=O)Cc1ccc(OC)cc1
Second: COCCOC(=O)N1C(=O)[C@@]2(c3cc(C#CCNC(N)=O)ccc31)[C@H](C(=O)N1CCN(c3ncccn3)CC1)[C@H]1C(=O)O[C@H](c3ccccc3)[C@H](c3ccccc3)N1[C@@H]2c1ccc(OCCO)cc1
The composite z-score of the first is lower: -0.006 for the first, 0.911 for the second.

Going from `COC(=O)[C@@]1(CCC(=O)OC(C)(C)C)N=C(c2ccc(OCCCO)cc2)O[C@H]1c1ccccc1N=[N+]=[N-]` to `C=CCN1C(=O)[C@@]2(CC=C)N=C(c3ccc(OCCCO)cc3)O[C@H]2c2ccccc21`, the composite z-score rises from 0.696 to 1.47.

Going from `CCCC[C@@H]1C[C@H]1[C@@H](NC(=O)c1ccccc1)c1ccc(C(=O)OC)cc1` to `CCCC[C@@H]1C[C@H]1[C@@H](NC(=O)c1ccco1)c1ccc(-c2ccccc2)cc1`, the composite z-score rises from -1.11 to -0.308.

Going from `C=C(CC1([C@@H](NP(=O)(c2ccccc2)c2ccccc2)[C@H]2C[C@@H]2CCCC)CC1)c1ccccc1` to `CCCC[C@@H]1C[C@H]1[C@@H](NC(=O)c1ccco1)c1ccccc1C(F)(F)F`, the composite z-score rises from -0.509 to 0.0509.

Going from `C=C(C)[C@@H]1CC=C(C(O)C2C=CC3C(=O)N(C)C(=O)C3N2Nc2ccccc2)CC1` (some centres not stated) to `O=C1C2C=CC(C(O)Cc3ccccc3)N(n3cnnc3)C2C(=O)N1Cc1ccccc1` (configuration not stated), the composite z-score falls from 1.89 to -0.373.

Work on `CC#CC(=O)Oc1ccccc1C=CC(=O)OCC` yielded a composite z-score of 0.0449.
